# Bioassay records: PubChem BioAssay, National Center for Advancing Translational Sciences (NCATS)
# IL-1B inflam inh – inhibitors of inflammasome signaling (IL-1 beta secretion). THP-1 LPS/ATP IL-1B secretion, AlphaLISA, 16 h; active compounds read low. activity change, % at 57.5 µM. hit rate 4.7% among 360,000; in the data active = activity change below about -50%; inconclusive = mostly about -30% to -49%
#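 Secreted IL-1B measured by AlphaLISA bead assay after 16 h compound exposure of THP-1 cells; compounds (final up to 57.5 uM) added 1 h before LPS (250 ng/mL) and ATP (1.25 mM) stimulation; lower signal means less secretion.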
# RORgamma inh – blocks mouse ROR gamma transcriptional activity; hit rate 5.4% among 310,000; Potency, µM (titrated, usually from 53.6 µM), without a hit: top-dose activity change, negative = inhibition, hits mostly inhibitors; P51450; Drosophila S2 Gal4-RORgamma UAS-luciferase reporter, 20 h; AID 2551; also: potency is read from the fitted curve at half-maximal effect; nearly all actives have a fitted effect of over 60% in size
# Target sequence (P51450 whole entry, looked up, the tested form may be a part): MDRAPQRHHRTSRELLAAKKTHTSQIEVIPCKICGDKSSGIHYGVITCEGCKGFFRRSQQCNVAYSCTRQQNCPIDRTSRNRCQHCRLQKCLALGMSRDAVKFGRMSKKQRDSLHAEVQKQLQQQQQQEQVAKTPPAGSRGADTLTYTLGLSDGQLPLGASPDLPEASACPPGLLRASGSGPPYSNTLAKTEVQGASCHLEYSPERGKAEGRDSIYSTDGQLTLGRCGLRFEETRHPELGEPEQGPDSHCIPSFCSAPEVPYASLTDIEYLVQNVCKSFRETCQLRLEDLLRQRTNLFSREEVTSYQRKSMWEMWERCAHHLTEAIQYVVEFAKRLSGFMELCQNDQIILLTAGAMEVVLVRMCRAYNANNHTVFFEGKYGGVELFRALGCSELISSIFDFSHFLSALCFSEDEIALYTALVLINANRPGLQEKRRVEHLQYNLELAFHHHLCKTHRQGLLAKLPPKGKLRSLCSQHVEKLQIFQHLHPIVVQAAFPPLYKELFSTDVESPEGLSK
#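 A Gal4/UAS one-hybrid system in insect cells: metallothionein-promoter Gal4–ROR gamma fusion plus Photinus luciferase reporter. Copper sulfate 700 uM final, 20 hr ambient incubation, luminescent detection after 10 min with reagent.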
# TDP1 cell noCPT – qHTS for Inhibitors of human tyrosyl-DNA phosphodiesterase 1 (TDP1): qHTS in cells in absence of CPT | DT40 Tdp1-/- hTDP1 cells, no CPT, ATP luminescence, 48 h | Potency, µM (doses to about 46.2 µM), for inactives: top-dose activity change, negative = growth inhibition, actives largely listed as inhibitors | hit rate 15% among 420,000 | AID 686978, 2013; also: potency is read from the fitted curve at half-maximal effect; nearly all actives have a fitted effect of over 55% in size
#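 A cellular qHTS used chicken DT40 cells lacking endogenous Tdp1 but carrying stably transfected human TDP1. Compounds were applied without camptothecin, and cell growth kinetics were judged by ATP-dependent luminescence after ≥48 hr.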
# VP16 counter – counter-screen for ROR gamma inhibitors: Gal4-VP16 reporter | Potency, µM (series often up to 53.6 µM), for the others: at the highest dose activity, negative = inhibition, actives largely listed as inhibitors | Drosophila S2 Gal4-VP16 UAS-luciferase, luminescence, 20 h | hit rate 3.5% among 310,000 | AID 2546;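 also: Gal4-VP16 expression switched on by copper sulfate through the metallothionein promoter; potency is read from the fitted curve at half-maximal effect; nearly all actives have a fitted effect of over 50% in size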
# TDP1 cell CPT – growth inhibition of DT40 Tdp1-/-;hTDP1 cells with camptothecin (screen for TDP1 inhibitors) | chicken DT40 Tdp1-/-;hTDP1 cells + 20 nM CPT, ATP luminescence, 48 h | Potency, µM (series often up to 46.2 µM), inactives show at the top dose activity change, negative = growth inhibition, hits mostly inhibitors | hit rate 12% among 420,000 | AID 686979; also: potency is read from the fitted curve at half-maximal effect; nearly all actives have a fitted effect of over 55% in size
#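 Cell growth measured by CellTiter-Glo luminescence after a minimum 48 h, 37 C compound exposure with 20 nM CPT in Tdp1-knockout DT40 cells stably expressing hTDP1, seeded 400/well; qHTS titration format.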
# ELG1 DNA repair – ELG1-dependent DNA repair inhibition; HEK293T ELG1-luciferase reporter, luminescence, 16 h; DNA damage induced by 5-fluorouridine; Potency, µM (highest dose often 46.1 µM), for the others: at the highest dose activity change, negative = inhibition, hits mostly inhibitors; hit rate 2.3% among 330,000; AID 504467; also: potency is read from the fitted curve at half-maximal effect; nearly all actives have a fitted effect of over 55% in size
#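 DMSO vehicle served as the neutral condition. Each well held 2,000 cells given 5-fluorouridine plus compound; after 16 hr at 37 °C/5% CO2, ONE-Glo was added and luciferase measured 30 min later.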
# The depositor's hits bear a star; i = inactive; ? = inconclusive; . = not tested or not shown; [ ] = remark or other dose. Hits are enriched below; roughly 21% of the tested compounds scored in any of these assays. Unless noted, calls follow the shape of the dose curve; as a rule, active = well fitted curve in the direction sought with a large enough effect; inconclusive = small, poorly fitted or top-dose-only effect, or another doubt; inactive = no such curve, though single readings can be large; an effect the other way counts as inactive or inconclusive. % is scaled to controls: 0 for no effect and ±100 for the full control effect.
SMILES,IL-1B inflam inh,RORgamma inh,TDP1 cell noCPT,VP16 counter,TDP1 cell CPT,ELG1 DNA repair
COc1cc(OC)c(-c2sc(Nc3ccccc3)n[n+]2-c2ccc(F)cc2)cc1OC,11,-3%,-25%,-2%,?,?
Cc1ccc(NC(=O)CN(C)S(=O)(=O)c2cccc3cccnc23)cc1C,-23,-3%,15µM*,3%,?,-7%
CN(C)CCNc1ncnc2sc(-c3ccccc3)cc12,-72*,10%,18µM*,1%,?,-14%
CC(=O)Nc1ccc(NC(=O)C(C)OC(=O)CCSc2ccccc2Cl)cc1 (stereo not drawn),-16,.,?,.,-28%,3%
C=C[C@]1(C)Cc2occ(C)c2C[C@H]1C(=C)C(=O)O,.,-36%,-4%[9.04 µM],-24%,-4%[9.04 µM],.
CCOc1ccc2nc(NC(=S)N(C)C)sc2c1,-14,1µM*,1.2µM*,1.8µM*,1.3µM*,?
COc1cccc([C@@H]2Oc3ccc(OC)cc3C[C@H]2OC(=O)N[C@H]2CCCc3ccccc32)c1,.,9%,.,-5%,.,.
CC#CCOCC1CNC(=O)O1 (stereo not drawn),4,.,-3%,.,-8%,.
Cc1cc(N2CCN(C)CC2)nc2ccc(NC(=S)N3CCN(c4ccc(F)cc4)CC3)cc12,212,?,10µM*,-1%[10 µM],?,-14%
CC(C)c1nc2c(c(=O)c3ccccc3n2C)c(=O)n1CCc1ccccc1,.,-23%,9.2µM*,-1%,?,?
C/C(=N\NC(=O)c1ccc(N2CCCC2=O)cc1)c1ccncc1,-1,1%,-21%,0%,-1%,?
OCC1(Cc2ccccc2)CCN(C2CCN(c3ccc(F)c(F)c3)CC2)CC1,-118*,-38%,12µM*,3%,-29%,1%
Cc1c(C(=O)Nc2cccc(C(F)(F)F)c2)sc2nc3n(c(=O)c12)CCC3,.,.,23µM*,.,23µM*,.
Cc1ccc(C(=O)c2cc([N+](=O)[O-])ccc2N2CCN(C)CC2)cc1,1,2%,5.8µM*,-2%,5.8µM*,-11%
Cc1ccc(CCNC(=O)c2cc(S(=O)(=O)N3CCCC3)cn2C)cc1,-7,38%,-23%,2%,-21%,1%
Nc1ccc2nn(-c3cccc4ccccc34)nc2c1,12,0%,16µM*,14%,12µM*,?
C[C@@H]1CCCCO[C@H](CN(C)C(=O)Cc2ccccc2)[C@H](C)CN([C@@H](C)CO)C(=O)c2cc(NC(=O)Nc3ccc(F)cc3)ccc2O1,-29,.,-23%,.,23µM*,.
Cc1cc2c(cc1C)NC(CC(=O)NCc1ccccc1)C(=O)N2 (stereo not drawn),1,-15%,-23%,28%,?,?
CCOC(=O)c1ccc(NC(=O)CSC2=NN3CCCC(=O)N=C3S2)cc1,32,6%,?,-10%,21µM*,-29%
CCSc1nnc(SCC(=O)c2c(N)n(C)c(=O)n(C)c2=O)s1,35,.,23µM*,.,?,-17%
COc1cc(/C=C2\SC(=S)N(CCC(=O)NCCc3ccccc3)C2=O)cc(OC)c1OC,0,-45%,-23%,-6%,11%,1%
Cc1cc(NC(=O)COc2ccccc2C)ccc1NC(=O)c1cccs1,-62*,2%,12µM*,10%,-61%,-17%
COc1cc(NC(=O)c2ccc(-c3cnn(C)c3)c3ccoc23)cc(OC)c1OC,0,.,?,.,?,.
Cc1nnc(Nc2ccc(S(N)(=O)=O)cc2)c2ccccc12,-3,6%[1.91 µM],7%,21%,29%,0%
CC1Cc2ccccc2N1C(=O)CNc1cccc(S(=O)(=O)N2CCCC2)c1 (stereo not drawn),0,3%,21µM*,6%,15µM*,?
SMILES,IL-1B inflam inh,RORgamma inh,TDP1 cell noCPT,VP16 counter,TDP1 cell CPT,ELG1 DNA repair
COc1cc(/C=N/N2CCOCC2)ccc1OCc1ccc(Cl)cc1,-11,13%,?,-9%,-2%,?
CCCCC[C@H](C)N1C[C@@H](COCc2ccccc2)Oc2cc(N3CC[C@H](O)C3)ccc2S1(=O)=O,-7,.,?,.,?,.
CC(=O)c1ccc(N2C(=O)C3C(C2=O)C(C(=O)c2ccc(Cl)cc2)N2CCCC32)cc1 (stereo not drawn),-109*,?,10µM*,-24%,8.2µM*,?
CCNC(=S)NNC(=O)CSc1nc2ccccc2n1C,3,0.22µM*,-28%,0.71µM*,6%,0%
Cc1nc2nc(CNC(=O)OC(C)(C)C)nn2c(C)c1CCC(=O)NCc1ccc(F)cc1,.,.,-16%,.,1%,.
Cn1cc(-c2cnc3c(NC=O)cc(-c4cccc(C(F)(F)F)c4)cn23)cn1,0,.,21µM*,.,?,.
